Molecules are shown by their SMILES. The whole screen tested about 190,000 compounds, of which about 930 (0.49%) were called active. The list shows a part of the results. Results with a measured potency or affinity are listed apart. Unmarked numbers belong to inactive results.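 The calls were made as follows: active = z-score of insulin promoter reporter brightness in nuclei below -3 at 5 µM, with at least 500 cells counted; inconclusive = wells with under 500 cells, flagged as toxic or sparse; inactive = the rest.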

The assay can be described thus: decrease of insulin promoter-GFP reporter – imaging, high-content screening, mouse beta cells (AID 1628). To be noted: MIN6 insulin promoter GFP reporter, at 5 µM, hits give low values.
For `CCC(c1nnnn1Cc1ccco1)N(Cc1ccccc1OC)Cc1cc2cc(C)ccc2[nH]c1=O` (stereo unspecified), the z-score was -4.61 (active).
As for `O=c1c([N+](=O)[O-])cccn1Cc1ccc(F)cc1Cl`, the figure is 3.36; as for `COc1ccc(Nc2c(-c3ccco3)nc3ccc(C)cn23)cc1`, 5.18.
As for `CC(=O)Nc1ccc(Nc2c3ccccc3nc3ccccc23)cc1`, the z-score was -3.01 (active).
Under `COc1cc(NC(=O)c2ccccc2)c(OC)cc1NC(=O)CN1CCOCC1` stands -3.01 (active).
Under `N#C/C(=C\c1ccc(N2CCCCC2)o1)C(=O)Nc1cccc(Br)c1` stands 12.9.
For `Cc1ccc(-c2nnc(Cc3ccc([N+](=O)[O-])cc3)o2)cc1`, the z-score was 2.29.
For `CCOc1ccc(-c2c(C#N)c(N)nc3sc(C(=O)c4ccccc4)c(N)c23)cc1`, the z-score was 9.11.
Under `C/C(=N\Nc1ccc([N+](=O)[O-])cc1)c1cc2ccccc2o1` stands 5.52; under `Brc1ccc(Oc2nsnc2N2CCOCC2)cc1`, 3.88; under `Cc1cccc(NC(=O)/C=C/c2ccc([N+](=O)[O-])s2)c1`, 9.92.
Under `CC(=O)n1c(C=Nc2ccccc2)c(O)c2ccccc21` stands 3.61; under `O=C(Nc1cccnc1)c1ccc(S(=O)(=O)c2ccc(Cl)cc2)cc1`, 1.01.
As to `CCNc1c(N)c(=O)oc2ccccc12`, the z-score is -0.02.
As for `O=C1c2cccc3c(O)ccc(c23)C(=O)N1Cc1ccccc1`, the figure is 5.05.
As for `O=C1c2cccc3c(N4CCCCC4)ccc(c23)C(=O)N1c1ccc(O)cc1`, the figure is 6.1; as for `COc1ccc(N=c2oc3cc(O)ccc3cc2C(=O)Nc2ccccn2)cc1OC`, -3.17 (active).
Regarding `COCCNC(=S)N/N=C(\C)c1ccc2cc(OC)ccc2c1`, the z-score is 3.43.
As for `CCc1cc2c(N3CCN(c4nnc(CC)s4)CC3)ncnc2s1`, the z-score is -5.09 (active).
As to `Cc1cc(N2CCOCC2)ccc1/C=C1/SC(=O)NC1=O`, the z-score was 1.71.
For the molecule `CCOc1cc(NC(=O)c2ccco2)c(OCC)cc1NC(=O)c1cc(OC)c(OC)c(OC)c1`, the z-score was -3.03 (active).
Under `Cc1ccc(C)c(NC(=O)C(C)CC2COCCO2)c1` (stereo unspecified) stands 3.45.
Under `C=CCn1c(SCCOc2ccc(OC)cc2)nnc1C(C)NC(=O)Cc1ccc(OC)cc1` (stereo unspecified) stands 4.23; under `CC(=O)Nc1ccc(N2C(=O)C3C4CC(=O)C(c5ccccc54)C3C2=O)cc1` (stereo unspecified), -5.05 (active); under `COC(=O)c1sccc1NC(=O)c1cc(OC)c(OC)c(OC)c1`, 3.71.
Under `CC1(C)CC(=O)c2sc(NS(=O)(=O)Cc3ccccc3)nc2C1` stands 1.07; under `Cc1cc2oc(=O)cc(CN3CCN(S(=O)(=O)c4ccc5c(c4)OCCO5)CC3)c2cc1C`, -4.33 (active); under `CCCOC(=O)CSc1nnc(-c2ccc(Cl)cc2Cl)o1`, -1.15.
In the case of `COC(=O)c1ccc(N2CCN(S(=O)(=O)c3ccc4ccccc4c3)CC2)c([N+](=O)[O-])c1`, the z-score is -4.04 (active).
Under `CCN1CCN(C(=O)C2(NC(=O)Nc3cccc(F)c3)CCCCC2)CC1` stands -4.67 (active).
`OC1(c2cn(Cc3ccccc3)nn2)CCCCC1`: the z-score is 5.88.
Under `Cc1ccc(CNc2ccc3c(c2)OCO3)c(C)c1` stands 3.69; under `CCCCn1nc(-c2ccccc2)c2nc3ccccc3nc21`, 3.11; under `Cc1cc(/C=C2\NC(=S)N(C)C2=O)ccc1N1CCCC1`, 14.3.
As for `C=C(C)Cn1c(CCCNC(=O)CC)nc2ccccc21`, the figure is 0.76; as for `COc1ccc(C(=O)CSC2=C(C#N)C3(CCCCC3)C(C#N)=C(N)N2)cc1`, -3.18 (active).
Under `COc1ccccc1OCc1nnc(SCC(=O)NCc2ccco2)n1-c1ccccc1` stands 0.71; under `O=C(C1CCC1)N1CCc2cc(S(=O)(=O)NCCN3CCN(c4ccccc4F)CC3)ccc21`, -4.42 (active); under `CN1/C(=C\C=C2/C(=O)Oc3ccccc3C2=O)C(C)(C)c2ccccc21`, 8.51.
Regarding `CCC(c1nnnn1CCc1ccccc1)N(Cc1ccco1)Cc1cc2cc(C)cc(C)c2[nH]c1=O` (stereo unspecified), the z-score is -3.35 (active).
In the case of `CNC(=O)C1CC(=O)N/C(=N/N=C(\C)c2cccs2)S1` (stereo unspecified), the z-score is 3.72.
As for `O=c1oc2c(CN3CCCCC3)c(O)ccc2cc1-c1nc2ccccc2[nH]1`, the z-score is 3.57.
As for `CCCN1C(=O)c2ccccc2NC1c1ccc(C)cc1` (stereo unspecified), the figure is 2.64; as for `CCN(C(=S)Nc1cccnc1)c1cccc2ccccc12`, -3.01 (active).
As for `COc1cc(N2CCCC2)c(OC)cc1/C=C(/C#N)c1cccc(Br)c1`, the figure is 15.4; as for `O=C(/C=C/c1ccco1)NC(=S)Nc1ccccc1N1CCCC1`, 3.08; as for `Cc1cc(C)c(S(=O)(=O)c2ccccc2C)c(SCC(C)C)n1`, -3.18 (active).
Under `CCN(CC)C(=O)C1CCN(Cc2cccc(OCc3ccccc3)c2)CC1` stands -4.22 (active); under `COc1cccc(CN2CCN(C3CCN(c4cccc(C)c4C)CC3)CC2CCO)c1` (stereo unspecified), -8.37 (active); under `CNC(=O)c1c(NC(=O)c2ccc(S(=O)(=O)N3CCCc4ccccc43)cc2)sc2c1CCN(C)C2`, 8.33.
In the case of `C=CCC(c1ccccc1)N(C(C)=O)c1ccco1` (stereo unspecified), the z-score was 3.62.
Under `CCn1c(C)[n+](CC)c2ccc(S(=O)(=O)N(C)C)cc21` stands -3.4 (active); under `COCCn1c(CN2CCN(c3ccc(OC)cc3)CC2)nc2c1c(=O)n(C)c(=O)n2C`, -7.6 (active).
As to `COc1ccc(Cl)cc1NC(=O)CN(C)C(=O)COc1ccccc1F`, the z-score was 4.38.
Under `O=C(Nc1ccc(F)cc1)NC1CCN(Cc2ccccc2)CC1` stands -3.27 (active); under `CCOC(=O)N1CCC(N2CCN(S(=O)(=O)c3ccc4ccccc4c3)CC2)CC1`, -4.2 (active).
On to `CCOC(=O)C1=C(N2CCCCC2)c2cc3c(n2C1=O)CCCC3`, for which the z-score is -3.42 (active).
Take `COC(=O)c1ccnc(SCC(=O)c2ccccc2)c1`: the z-score was -3.59 (active).
Consider `CC(C)(C)NC(=S)N/N=C\c1ccc(-c2ccc([N+](=O)[O-])cc2)o1`, for which the z-score was 14.4.
As for `CC1CN(Cc2cc(=O)[nH]c(C3CC3)n2)CC(C)O1` (stereo unspecified), the figure is -3.69 (active); as for `CCOc1cccc(NC(=O)Cc2cccs2)c1`, -3.39 (active); as for `COc1ccc(-n2nc([N+](=O)[O-])c(=NCc3ccco3)n2O)cc1`, 4.25.
Consider `O=S(=O)(c1cccs1)N1CCCc2ccccc21`, for which the z-score is -3.97 (active).
In the case of `COc1ccc(OC)c(-n2c(=S)[nH]c3c(sc(=S)n3-c3ccccc3)c2=O)c1`, the z-score was 5.22.
As for `Cc1cc(=O)oc2cc(OC(=O)c3ccccc3)ccc12`, the figure is -0.09.
Under `CCOc1ccc(-n2c(=O)c3c4c(sc3n(CC(=O)NCC3CCCO3)c2=O)CCC4)cc1` (stereo unspecified) stands 1.12; under `CC1(C)C=Cc2c(c3c(c4c(=O)c(-c5ccc(O)cc5)coc24)OC(C)(C)CC3)O1`, -0.78; under `O=C(CCC(=O)c1ccc(F)cc1)Nc1cccc(C(F)(F)F)c1`, -5.11 (active).
Regarding `c1ccc2c(c1)[nH]c1c(N3CCC4(CC3)OCCO4)ncnc12`, the z-score is -4.74 (active).
Under `O=C1Nc2ccc(Br)cc2C12NNc1ccccc1O2` (stereo unspecified) stands 14.4; under `N#CC1CC(c2ccc([N+](=O)[O-])cc2)=NN1c1ccc([N+](=O)[O-])cc1` (stereo unspecified), 5.36.
As for `O=C(Cn1nnc(-c2ccc(S(=O)(=O)N3CCCC3)cc2)n1)Nc1ccccc1-n1cccc1`, the figure is -4 (active).
As for `COc1cc2c3nnc(-c4ccc(F)cc4)c-3cn(Cc3ccccc3F)c2cc1OC`, the figure is 6.27; as for `CC1(C)Cc2c(C#N)c(SCC(=O)c3ccccc3)nc(N3CCOCC3)c2CS1`, -3.04 (active).
As to `CCOc1ccccc1N1CC(O)=C(c2nc3ccccc3s2)C1=N`, the z-score was -3.91 (active).
With `O=C1C2C3C=CC(C3)C2C(=O)N1CCC(=O)N1CCc2ccccc21` (stereo unspecified), the z-score was 0.52.
Under `CN(C)S(=O)(=O)c1cc(C(=O)NCC2CCCO2)c(Cl)cc1Cl` (stereo unspecified) stands -4.71 (active); under `CC(C)(C)c1cc(CCC(=O)NNC(=S)NC(=O)c2ccccc2)cc(C(C)(C)C)c1O`, -4.33 (active); under `S=c1[nH]nc(-c2ccccc2)n1CC1CCCO1` (stereo unspecified), 3.06.
As for `O=C(c1csc2ccccc12)N1CCCCCC1`, the figure is -4.36 (active).
Under `COc1cc([C@@H]2[C@H]3CNCC=C3C(C#N)=C(N)C2(C#N)C#N)ccc1OC(C)C` stands 3.59; under `Cc1ccc(C(=O)Nc2ccccc2C(=O)NCc2ccco2)cc1S(=O)(=O)N1CCCCC1`, -3.27 (active).
In the case of `Cc1cccc2sc(NNC(=O)c3ccc4c(c3)OCCO4)nc12`, the z-score was 3.4.
For `COc1ccc2nc(SCC(=O)Nc3ccc(S(=O)(=O)N4CCCC4)cc3)c(C#N)cc2c1`, the z-score was 3.47.
Under `Cc1cc(N2CCCC2)ccc1/C=C1/C(=O)N(C)C(=S)N1C` stands 3.32.
Under `CC(C)CN1C(=O)/C(=C/c2c(N3CCc4ccccc4C3)nc3ccccn3c2=O)SC1=S` stands 16.9.
Under `Cc1ccccc1OCc1n(CC(=O)OC2CC(C)CCC2C(C)C)c2ccccc2[n+]1C` (stereo unspecified) stands -5.14 (active); under `O=C(Nc1ccccc1)C(O)C(O)C(=O)Nc1ccccc1` (stereo unspecified), -0.63; under `CCc1ccc(NC(=S)NCC2CCCN2CC)cc1` (stereo unspecified), 3.74.
Take `Cc1cc(SCC(=O)N2CCCC2)nc2ccccc12`: the z-score is -0.89.
Turning to `Cc1nn(-c2ccccc2)c(N2CCCC2)c1/C=N/n1cnc2scc(-c3ccccc3)c2c1=O`, the z-score was -3.26 (active).
As for `O=C(CCSc1ccc(Cl)cc1)NN=C1CCCCCC1`, the figure is 3.37.
As for `CCOC(=O)N1CCN(C(=O)c2cc(S(=O)(=O)N3CCCC3)cn2C)CC1`, the figure is 3.05.
Under `COc1ccc(Cc2nnc(NC(=O)Cc3cccs3)s2)cc1` stands 3.48; under `CCN(C#N)c1nc(NC(C)C)nc(NC(C)C)n1`, -6.16 (active).
With `CN1CCNC(=O)C1CC(=O)NCCC1=CCCCC1` (stereo unspecified), the z-score was 3.77.

These data come from PubChem BioAssay AID1628 (Sanford-Burnham Center for Chemical Genomics, 2009).
